Compound activity: PubChem BioAssay, National Center for Advancing Translational Sciences (NCATS)
SW480 rereplic: inducers of DNA re-replication in SW480 colon cancer cells; SW480 DNA re-replication, Hoechst DNA content imaging, 48 h; 340,000 tested, 1.8% active; Potency, µM (top dose mostly 46.1 µM), actives largely listed as activators; also: nearly all actives have a fitted effect of over 55% in size
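Compounds, transferred as 23 nL by pin tool, were incubated with cells for 48 hr; DNA content per nucleus was then quantified by Hoechst staining and fluorescence plate imaging.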
VP16 counter: inhibits Gal4-VP16 luciferase reporter, ROR gamma counter-screen. Drosophila S2 Gal4-VP16 UAS-luciferase, luminescence, 20 h. Potency, µM (series often up to 53.6 µM), actives largely listed as inhibitors. 310,000 tested, 3.5% active;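 also: Gal4-VP16 expression switched on by copper sulfate through the metallothionein promoter; nearly all actives have a fitted effect of over 50% in size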
ELG1 DNA repair: blocks ELG1-dependent DNA repair in HEK293T cells; Potency, µM (series often up to 46.1 µM), hits mostly inhibitors; 330,000 tested, 2.3% active; HEK293T ELG1-luciferase reporter, luminescence, 16 h; DNA damage induced by 5-fluorouridine; AID 504467; also: nearly all actives have a fitted effect of over 55% in size
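HEK293T cells expressing luciferase-tagged ELG1 (2,000/well) received 5-Fluorouridine plus compound or DMSO for 16 hr at 37 °C. Luciferase was read by ONE-Glo luminescence after 30 min at room temperature.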
RORg inh: blocks mouse ROR gamma transcriptional activity | Potency, µM (top dose mostly 53.6 µM), actives largely listed as inhibitors | AID 2551 | Drosophila S2 Gal4-RORgamma UAS-luciferase reporter, 20 h | 310,000 tested, 5.4% active; also: nearly all actives have a fitted effect of over 60% in size
Target sequence (P51450 whole entry, looked up, the tested form may be a part): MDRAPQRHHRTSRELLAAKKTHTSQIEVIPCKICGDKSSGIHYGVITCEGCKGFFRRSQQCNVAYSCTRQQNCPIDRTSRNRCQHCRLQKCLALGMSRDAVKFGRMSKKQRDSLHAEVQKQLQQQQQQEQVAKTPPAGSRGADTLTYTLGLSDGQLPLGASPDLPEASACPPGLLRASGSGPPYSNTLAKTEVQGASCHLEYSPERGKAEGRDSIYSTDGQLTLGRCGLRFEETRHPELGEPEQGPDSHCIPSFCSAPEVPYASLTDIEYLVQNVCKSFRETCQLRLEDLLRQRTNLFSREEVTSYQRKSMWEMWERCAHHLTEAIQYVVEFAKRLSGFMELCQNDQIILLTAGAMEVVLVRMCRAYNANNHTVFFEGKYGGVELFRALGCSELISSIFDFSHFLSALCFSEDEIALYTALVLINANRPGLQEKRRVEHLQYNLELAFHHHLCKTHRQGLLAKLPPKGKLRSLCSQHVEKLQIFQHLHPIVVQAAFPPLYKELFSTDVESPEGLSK
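Schneider cells (Drosophila), stable Gal4 DBD–ROR gamma + UAS-luc; 1 hr cmpd preincubation; Cu2+ induction 700 uM final; 20 hr ambient; luminescence.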
MCF10A rerep: induces DNA re-replication in MCF 10a normal breast cells; MCF 10A DNA re-replication, Hoechst nuclear intensity, 48 h; Potency, µM (series often up to 46.1 µM), actives largely listed as activators; 350,000 tested, 2.9% active; AID 624296; also: nearly all actives have a fitted effect of over 50% in size
Hits are given with their value; 0 = inactive; ? = inconclusive; - = no result given; ! = a repeat was not active; [ ] = another dose, or the depositor's remark. Hits are enriched below; roughly 10% of the tested compounds scored in any of these assays. Calls follow the shape of the dose curve; as a rule, active = well fitted curve in the direction sought with a large enough effect; inconclusive = small, poorly fitted or top-dose-only effect, or another doubt; inactive = no such curve, though single readings can be large; an effect the other way counts as inactive or inconclusive.

SMILES	SW480 rereplic	VP16 counter	ELG1 DNA repair	RORg inh	MCF10A rerep
CCCC(=O)Nc1nc(C)c(-c2csc(Nc3ccccc3OC)n2)s1	0	0	23µM	0	0
COC(=O)c1ccc(/C=N/NC(=O)CC(=O)NC(C)C)cc1	0	0	0	0	?
CC1CN(S(=O)(=O)c2ccc(C(=O)Nc3nnc(-c4ccccn4)o3)cc2)CC(C)O1 (centres undefined)	0	?	0	?	0
O=C(NCCc1ccc(Cl)cc1)c1ccc2nc(N3CCOCC3)sc2c1	0	?	0	0	21µM
c1ccc(-c2nc3c(ccc4ccccc43)[nH]2)nc1	0[9.22 µM]	1µM	?	0.35µM	0
CCC1CCCCN1c1cc(C)nc2cc(-c3cccc(C)c3)nn12 (centres undefined)	?	0	0	10µM	3.5µM
COCCN(Cc1cc2cc(C)ccc2nc1Cl)C(=O)Nc1ccccc1OC	0	0	21µM	?	0
OC[C@@H]1OC(O)[C@H](O)[C@H](O)[C@H]1O (some centres undefined)	-	0	-	0	-
Cc1ccc(-c2cc(C(=O)N/N=C/c3ccc([N+](=O)[O-])o3)c3ccccc3n2)o1	?	?	0	13µM	?
COC(=O)N/N=C/c1cn(CCOc2ccccc2OC)c2ccccc12	0	0	0	0	?
O=C(c1csnn1)N1CCC2(CC1)CN(Cc1cc(C(F)(F)F)cc(C(F)(F)F)c1)C2	-	0	-	0	-
O=S(=O)(c1cccc(Br)c1)N1CCN(c2ncnc3scc(-c4ccccc4)c23)CC1	0	-	-	-	0
COc1ccc(C(=O)COC(=O)C(CCCCN2C(=O)C3C4C=CC(C4)C3C2=O)N2C(=O)C3C4C=CC(C4)C3C2=O)cc1 (centres undefined)	0	0	5.8µM	?	0
COc1ccc(-c2cc(C(F)(F)F)n3nc(C(=O)N(C)Cc4ccccc4)cc3n2)cc1OC	20.6µM	0	20.6µM	0	?
CSc1ccc(S(=O)(=O)NCC(=O)OCC(=O)N2CCC(C)CC2)cc1[N+](=O)[O-]	0	-	0	-	?
O=C(Nc1ccc(-c2nc3ccccc3s2)cc1)C1=COCCO1	0	4.47µM	?	2µM	0
COc1cccc(CN2CCNC(=O)C2CC(=O)N(C)Cc2nc(C)cs2)c1OC (centres undefined)	0	0	0	0	0
CC(C)(C)NC(=O)COc1ccc(CNCc2ccccn2)cc1	0	0	0	0	16.4µM
O=C1c2ccccc2C(=O)c2c(/C=C/N3CCCCC3)ccnc21	21µM	-	-	-	?
C/C(=N\NC(=O)c1ccccc1Cl)c1ccccn1	?	2.8µM	?	1.3µM	?
CCOC(=O)[C@@H]1[C@H]2COc3ccccc3[C@H]2N2C(=O)N(c3ccc(Br)cc3)C(=O)[C@]12C	0	-	0	-	0
COc1ccc(N(C)S(=O)(=O)c2cccc(C(=O)Nc3nc4ccccc4[nH]3)c2)cc1	?	11µM	?	4µM	?
C/C(=N\NC(=O)c1cccc([N+](=O)[O-])c1)c1cccs1	0	6.3µM	?	4µM	0
Cc1ccc(CNC(=O)C2CCC(=O)N(C3CCCC3)C2)c(F)c1F (centres undefined)	?	0	0	0	0
O=c1c(O)c(-c2cccs2)oc2ccccc12	?	0[0.365 µM]	?	22µM	?
SMILES	SW480 rereplic	VP16 counter	ELG1 DNA repair	RORg inh	MCF10A rerep
CCOC(=O)c1cnc(-n2nc(C)cc2C)nc1NC1CCCC1	0	0	?	0	0
Cc1cccc2cc(CN(CC3CCCO3)C(=O)c3ccco3)c(=O)[nH]c12 (centres undefined)	0	0	0	0	0
O=C(CC1CCCC1)Nc1ccc(Cl)c(S(=O)(=O)N2CCOCC2)c1	?	-	21µM	-	?
Cc1c(Cl)cccc1NC(=S)NCC1COc2ccccc2O1 (centres undefined)	0	?	0	6.31µM	?
CCCOC(=O)c1ccc(-c2c(C)noc2-c2ccc(OC)cc2O)o1	0	0	21µM	0	?
O=C(CC1(O)C(=O)Nc2ccccc21)c1ccccc1O (centres undefined)	0	0	0	0	0
C[C@H](CO)N1C[C@H](C)[C@@H](CN(C)C(=O)Nc2ccc3c(c2)OCO3)Oc2c(NS(=O)(=O)c3ccc(F)cc3)cccc2C1=O	0	-	?	-	0
Cc1cccc(OCCC(=O)NCC(=O)Nc2cccc(C)c2C)c1	0	0	?	0[10 µM]	0
COc1ccccc1CNc1nc(=S)[nH]c2cc(OC)c(OC)cc12	3.3µM	?	?	0	0
COc1cc(C(=O)Nc2ccc(C(=O)c3cccs3)cc2)cc(OC)c1OC	0	-	?	-	0
CCOc1ccc(-n2cc(-c3ccc(OC)c(OC)c3)[nH]c2=S)cc1	0	?	0	1.26µM	0
CCCN1CCN(C(=S)Nc2ccc3nc(N4CCN(CC)CC4)cc(C)c3c2)CC1	?	0	0	0	18µM
Cc1noc(C)c1CSCC(=O)Nc1cc(Cl)ccc1N1CCCCC1	0	-	0	-	?
O=C(Cc1ccccc1)Nc1ccc(NC(=O)c2ccco2)nc1	0	0	?	0	0
CCOC(=O)c1[nH]c2ccc(OC)cc2c1NC(=S)N1CCN(c2ccccc2OC)CC1	?	0	7.31µM	?	?
Cc1ccccc1S(=O)(=O)N1C[C@H]2CON(C)[C@H]2C[C@H]1c1cccc(Oc2ccccc2)c1	8.2µM	-	-	-	?
Cc1noc(C)c1-c1cc(NC2CCNCC2)ncn1	-	0	-	0	-
COc1ccc(-c2sc3ccc(OC)cc3c2-c2ccc(OC)nc2)cc1	0	-	?	-	?
CC(=O)N(O)CCCCCNC(=O)CCC(=O)N(O)CCCCCNC(=O)CCC(=O)N(O)CCCCCN	2.5µM!	0	0	0	?
O=C(CSc1ncnc2c1nnn2Cc1ccccc1F)NCC1CCCO1 (centres undefined)	0	0	0	13µM	?
O=C1C(=O)N(CCN2CCOCC2)C(c2ccc(Cl)cc2)/C1=C(/O)c1ccc(S(=O)(=O)N2CCOCC2)cc1 (centres undefined)	0	0	0	0	0
O=C(NCc1ccc(Cl)cc1)C1CCC(CNc2c(N3CCOCC3)c(=O)c2=O)CC1 (centres undefined)	0	0	0	0	?
CC(C)N1C/C(=C/c2ccsc2)C(=O)/C(=C/c2ccsc2)C1	9.2µM	?	18.4µM	?	8.2µM
O=C(N/N=C/c1ccccn1)c1c[nH]c2ccccc12	0	0	?	0	0
CC(Nc1ncnc2ccccc12)c1ccccc1 (centres undefined)	?	2.8µM	0	?	0
CN(C)c1cc[n+](CC(=O)Nc2cc(C(F)(F)F)ccc2Cl)cc1	?	0	0	0	?
Cc1ccc2nc(N3C(=O)C(O)=C(C(=O)c4ccc(C)o4)C3c3cccc(O)c3)sc2c1 (centres undefined)	0	0	0	0	23.1µM
CC1=NN(C(=S)Nc2ccccc2)C(c2ccccc2)C1 (centres undefined)	0	?	?	13µM	0
CN(C)c1ccc(NC(=S)c2ccc3ccccc3n2)cc1	0	?	?	6.3µM	0
CCOc1ccc(NC(=O)CN(C)C(=O)c2cc(C3CC3)nn2-c2ccccc2)cc1OCC	0	-	0	-	0
